In all, about 63,000 compounds went through this assay and about 1,100 (1.7%) were called active. This is one part of a sample in which actives are shown more often than they occur. Potency and affinity values are given separately. A number with no mark means an inactive call.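 The calls were made as follows: active = compounds whose percent cytotoxicity in the single-dose primary screen, scaled between solvent and toxic-drug controls, exceeds 50; inactive = the rest.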
assay: cytotoxicity in KRAS-transformed pancreatic duct cells, primary screen, cell-based, fluorescence, HTS (AID 431); details: HPDE-C7K KRASV12 cells, Alamar Blue viability, 48 h; at 10 µM; active compounds read high;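 also: 0% = DMSO solvent wells and 100% = doxorubicin-treated wells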

| SMILES | cytotoxicity |
| --- | --- |
| Cc1ccc2[nH]c3c(c2c1)CN(C(=O)CN1CCCc2ccccc21)CC3 | 54.4% (active) |
| CC(NCCC(c1ccccc1)c1ccccc1)c1ccccc1 (stereo not given) | 90.2% (active) |
| Cn1c(=O)n(C)c2cc(NC(=O)CSc3nnc(-c4ccccc4O)n3-c3ccccc3)ccc21 | 12.8% |
| Cc1cccc(S(=O)(=O)c2c(N)n(/N=C/c3ccco3)c3nc4ccccc4nc23)c1 | 17.6% |
| O=C(Nc1ccc(CN2CCOCC2)cc1)c1cc2ccccc2o1 | 5.8% |
| Cc1ccc(/C(O)=C2\C(=O)C(=O)N(c3cc(C)on3)C2c2cccc(Br)c2)cc1 (stereo not given) | 48.2% |
| O=C(Nc1ccc2oc(-c3ccccc3F)nc2c1)c1cncc(Br)c1 | 14.2% |
| O=C(Cc1ccc(-c2ccccc2)cc1)N1CCOCC1 | -4.1% |
| Cc1nc2ccc(NC(=O)N3CCOCC3)cc2s1 | -19.1% |
| COc1ccc(-c2cn3cccnc3n2)cc1NC(=O)c1ccc(Br)o1 | 8.3% |
| Cc1cc(Nc2cccc(C)c2C)n2nc(C)nc2n1 | 9% |
| Cc1cc(C)c2c(CN3CCN(C/C=C/c4ccccc4)CC3)cc(=O)oc2c1 | 72.7% (active) |
| O=C(Nc1ccc(S(=O)(=O)N2CCCc3ccccc32)cc1)C1CCCO1 (stereo not given) | 12.3% |
| COc1ccc(Nc2nc(N3CCCC3)c3ccccc3n2)cc1 | 22.5% |
| Nc1c(S(=O)(=O)c2cccs2)c2nc3ccccc3nc2n1Cc1cccs1 | -15.3% |
| O=C(c1cccc(Cl)c1)N1CCN(c2ccccn2)CC1 | -21.5% |
| Cc1[nH]nc2c1C(C(C)C)C(C#N)=C(N)O2 (stereo not given) | 7.9% |
| CCOC(=O)c1ccc(NC(=O)CSc2nnc(-c3cccs3)n2CC)cc1 | 0.1% |
| N#CCCC12CCCCC1=Nc1ccccc12 (stereo not given) | -11.5% |
| O=S(=O)(c1ccc(Nc2ccc3c(c2)OCO3)nc1)N1CCOCC1 | -0.1% |
| O=C(COC(=O)c1ccc(Br)c(S(=O)(=O)N2CCOCC2)c1)NCC1CCCO1 (stereo not given) | -3.7% |
| c1ccc2c(c1)[nH]c1c(NCC3CCCO3)ncnc12 (stereo not given) | 6.1% |

| SMILES | cytotoxicity |
| --- | --- |
| Cc1cc(C)c(S(N)(=O)=O)c(C)c1-n1cnnn1 | -18.5% |
| O=C(c1ccc(Cn2cc(Br)cn2)cc1)N1CCN(c2ccccc2)CC1 | 54.2% (active) |
| Cn1c(=O)c(=O)n(C)c2cc(S(=O)(=O)N3CCN(c4cccc(C(F)(F)F)c4)CC3)ccc21 | 80.1% (active) |
| CCOC(=O)c1c(NC(=O)c2nn(CC)cc2Br)sc2c1CCCCC2 | 16.9% |
| Cc1ncoc1C(=O)Nc1ccc(Oc2ccccc2)cc1 | -7.3% |
| Cc1ccccc1Cn1cc(NC(=O)c2cc3nc(-c4ccco4)cc(C(F)(F)F)n3n2)cn1 | 30.9% |
| CC(=O)N1CC2(C)CN(C(C)=O)CC(C)(C1)C2O (stereo not given) | 1.7% |
| CCOCCN1CCN(c2c(C)c(C)nc3cc(-c4cc(OC)cc(OC)c4)nn23)CC1 | 9.5% |
| CCCn1c(NC(=O)c2ccccc2)nc2ccccc21 | -14.1% |
| Cn1c(=O)oc2cc(S(=O)(=O)NC3CCCc4ccccc43)ccc21 (stereo not given) | -4% |
| c1ccc(Cn2c(SCc3nc4ccccc4s3)nnc2-c2ccco2)cc1 | 8.5% |
| CC1CCc2nc(NC(=O)c3ccco3)sc2C1 (stereo not given) | -5.4% |
| CCOC(=O)Cc1nn2c(=O)cc(C)nc2s1 | -0.8% |
| C=CCOC(=O)c1[nH]c2c(c1C)C(=O)CC(c1ccco1)C2 (stereo not given) | 67.6% (active) |
| CCOC(=O)N1CCN(c2c(N3CC=C(c4ccccc4)CC3)c(=O)c2=O)CC1 | -2.9% |
| O=c1[nH]nc2c3ccccc3cnn12 | -22% |
| Cc1c(C(=O)O)[nH]c2c1C(=O)CC(c1ccccc1)C2 (stereo not given) | -8.9% |
| Cn1c(NCCCN2CCOCC2)nc2c1c(=O)n(Cc1ccc(Cl)cc1)c(=O)n2C | 28.8% |
| CN1C(=O)CSc2ccc(NC(=O)N3CCC(N4CCCCC4)CC3)cc21 | -15.1% |
| O=C1[C@@H]2Cc3ccccc3CN2C(=O)N1c1cccc(F)c1 | -8.3% |
| CCn1c(=O)c(C(=O)NCCNCCO)c(O)c2ccccc21 | 13.9% |
| O=C(c1ccc(F)cc1)C1CCN(CCn2c(=O)[nH]c3ccccc3c2=O)CC1 | 5.6% |

| SMILES | cytotoxicity |
| --- | --- |
| N#CC(C(=O)NC1CCCCC1)c1nc2ccccc2nc1N1CCOCC1 (stereo not given) | 13.7% |
| COc1cc(SC)ccc1C(=O)Nc1ccccc1C#N | 28.3% |
| CN(C)CC(C(=O)c1ccccc1)c1ccccc1 (stereo not given) | 100% (active) |
| CCn1c(Sc2nc(C)nc3scc(-c4cccs4)c23)n[nH]c1=O | -16.8% |
| Cn1c(-c2ccccc2)cnc1SCC(=O)NCc1ccco1 | -16.1% |
| O=c1cc(-c2ccccc2)[nH]c2nc3ccccc3n12 | 31.4% |
| CCOC(=O)c1c(NC(=O)CSc2nc3c(c(=O)n(C)c(=O)n3C)n2C(C)C)sc(C)c1C | 77.5% (active) |
| O=C(Nc1ccc(N2CCOCC2)cc1)c1ccc2nc(-c3ccco3)c(-c3ccco3)nc2c1 | -26.4% |
| c1coc(CNc2nc(N3CCCCC3)nc3ccccc23)c1 | 38.2% |
| FC(F)(F)c1ccccc1Nc1nccs1 | 14.9% |
| CCn1c2ccccc2c2cc(/C=N/n3cnnc3)ccc21 | 16.2% |
| CC1(C)CC(=O)C2=C(C1)OC(=O)C2(NC(=O)c1cccs1)C(F)(F)F (stereo not given) | -9.1% |
| COc1cccc(C(=O)CSc2nnc(CNc3nc(-c4ccccc4)cs3)n2C)c1 | -0.3% |
| Cn1nc(-c2ccc(Cl)cc2)c2cc(C(=O)N3CCOCC3)sc21 | 8.6% |
| C=CCn1c(SCC2=C(C(=O)OCC)C(C)NC(=O)N2)nnc1C1CCCCC1 (stereo not given) | -17.2% |
| CCOC(=O)c1c(C)oc2c1c(/C=N/c1ccccn1)c(O)c1ccccc12 | 4.3% |
| COc1ccc(O)c(-c2cc(-c3cccs3)[nH]n2)c1 | 34.1% |
| CN1CCN(S(=O)(=O)c2ccc(NC(=O)c3cccc(S(=O)(=O)N4CCCC4)c3)cc2)CC1 | -54.2% |
| CCCCNc1cc(C)nc(NCc2ccccc2)n1 | 82.9% (active) |
| CCN(CC)S(=O)(=O)c1ccc(N2CCCC2)c(C(=O)OCC(=O)/C(C#N)=C(\C)N)c1 | 10.5% |
| CC1CN(S(=O)(=O)c2ccc(C(=O)Nc3nnc(-c4ccc5c(c4)CCCC5)o3)cc2)CC(C)O1 (stereo not given) | 33.7% |
